Measurements from PubChem BioAssay (NCI).
This is part of a sample that, as a whole, favours compounds with a hit. Of some 79,000 tested, about 15% had one in any assay. Values without a mark were called inactive. Active and inactive are the calls of the source. Cut-off read from the data, not from the text of the source: active = growth inhibition above about 70%; inactive = the rest.

Tests used:
[1] = NCI Yeast Anticancer Drug Screen. Data for the wt1 strain (AID 149);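 note: 0% = growth of vehicle-treated wt1 cultures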; settings: S. cerevisiae wt1 strain (SPY 50644) growth inhibition, hits give high values
Outline: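 Yeast wt1 strain exposed to compounds; growth inhibition measured relative to vehicle-treated controls.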

[2] = NCI Yeast Anticancer Drug Screen. Data for the rad50EPP+ strain (AID 151);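 note: 0% = growth of vehicle-treated control cultures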; settings: S. cerevisiae rad50 mutant strain, hits give high values
Outline: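 Growth inhibition read against vehicle controls in rad50EPP+ yeast, a strain altered in DNA damage repair, after compound exposure.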

[3] = NCI Yeast Anticancer Drug Screen. Data for the mgt1 strain (AID 153); settings: S. cerevisiae mgt1 mutant growth inhibition, hits give high values
Outline: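 mgt1 yeast grown with test compound; read-out is growth inhibition versus vehicle-treated cultures.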

[4] = NCI Yeast Anticancer Drug Screen. Data for the rad50 strain (AID 155);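 note: 0% = growth of vehicle-only cultures of the same strain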; settings: S. cerevisiae rad50 strain growth inhibition, hits give high values
Outline: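 Yeast carrying a defined DNA repair defect were exposed to test compounds, and growth was compared with vehicle-treated controls to give percent inhibition.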

[5] = NCI Yeast Anticancer Drug Screen. Data for the mec2-1 strain (AID 157); settings: S. cerevisiae mec2-1 strain, hits give high values
Outline: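 Yeast mec2-1 mutant treated with compound. Readout: growth inhibition vs vehicle controls.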

[6] = NCI Yeast Anticancer Drug Screen. Data for the rad14 strain (AID 159);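 note: 0% = growth of vehicle-treated control cultures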; settings: S. cerevisiae rad14 strain growth inhibition, hits give high values
Outline: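 Yeast cells carrying a defined DNA-repair defect were exposed to compounds, and growth inhibition was calculated relative to vehicle-treated control cultures.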

[7] = NCI Yeast Anticancer Drug Screen. Data for the sgs1 mgt1 strain (AID 161);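 note: 0% = growth of cultures given vehicle only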; settings: S. cerevisiae sgs1 mgt1 strain, hits give high values
Outline: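 Read-out: growth inhibition vs vehicle controls. Cells: mutant yeast strain deficient in DNA damage repair.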

[8] = NCI Yeast Anticancer Drug Screen. Data for the CLN2oe strain (AID 163);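 note: 0% = growth of vehicle-only control cultures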; settings: S. cerevisiae CLN2oe strain, hits give high values
Outline: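 Read-out: yeast growth inhibition, expressed relative to vehicle-only controls. The strain bears an engineered cell-cycle alteration.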

[9] = NCI Yeast Anticancer Drug Screen. Data for the cln2 rad14 strain (AID 165);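 note: 0% = growth equal to vehicle treated cultures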; settings: S. cerevisiae cln2 rad14 strain, hits give high values
Outline: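 cln2 rad14 yeast strain; compound exposure; growth inhibition read vs vehicle controls.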

[10] = NCI Yeast Anticancer Drug Screen. Data for the bub3 strain (AID 167); settings: S. cerevisiae bub3 mutant strain, hits give high values
Outline: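 Compounds were applied to a genetically altered yeast strain carrying a cell-cycle control defect. Growth inhibition was scored against vehicle-treated controls.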

[11] = NCI Yeast Anticancer Drug Screen. Data for the wt2 strain (AID 169);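 note: 0% = growth of vehicle-treated yeast cultures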; settings: S. cerevisiae wt2 strain growth inhibition, hits give high values
Outline: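 Read-out: growth inhibition versus vehicle-treated control cultures after compound exposure of the yeast strain.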

[12] = NCI Yeast Anticancer Drug Screen. Data for the mlh1 strain (AID 171);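 note: 0% = growth of vehicle-treated control cultures of the same strain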; settings: S. cerevisiae mlh1 strain growth inhibition, hits give high values
Outline: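 Read-out: growth inhibition versus vehicle controls. Strain: engineered yeast with a defined DNA repair or cell cycle defect, compound-treated.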

[13] = NCI Yeast Anticancer Drug Screen. Data for the sgs1 strain (AID 173);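 note: 0% = growth of vehicle-only control cultures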; settings: S. cerevisiae sgs1 mutant, hits give high values
Outline: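 Read-out: yeast growth inhibition relative to vehicle controls, following compound exposure of a strain with a defined DNA repair/cell cycle alteration.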

[14] = NCI Yeast Anticancer Drug Screen. Data for the mlh1 rad18 strain (AID 175); settings: S. cerevisiae mlh1 rad18 strain growth inhibition, hits give high values
Outline: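 Yeast w/ defined DNA-repair lesions; compound exposure; growth vs vehicle controls → % inhibition.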

[15] = NCI Yeast Anticancer Drug Screen. Data for the rad18 strain (AID 177); settings: S. cerevisiae rad18 mutant growth inhibition, hits give high values
Outline: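 Readout: growth inhibition vs vehicle controls. Cells: genetically altered yeast strain, DNA repair defect.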

[16] = at 5.0 µM (retest, dose inferred, filed as 0.5)
[17] = at 50.0 µM (retest, dose inferred, filed as 5.0)

O=C(/C=C\c1cccc(C(F)(F)F)c1)c1ccccc1 showed a growth inhibition ([1]; at 1.2 µM) of -1%, a growth inhibition ([1]; at 3.7 µM) of 2% and a growth inhibition ([1]; at 11.0 µM) of -1%. The growth inhibition ([1]; at 33.0 µM) was -3%, the growth inhibition ([1]; at 100.0 µM) was -5% and the growth inhibition ([2]; at 1.2 µM) was 1%. It also gave a growth inhibition ([2]; at 3.7 µM) of 0%, a growth inhibition ([2]; at 11.0 µM) of 3% and a growth inhibition ([2]; at 33.0 µM) of 4%. For the same compound, the growth inhibition ([2]; at 100.0 µM) was 9%, the growth inhibition ([3]; at 1.2 µM) was -3% and the growth inhibition ([3]; at 3.7 µM) was -1%. It also gave a growth inhibition ([3]; at 11.0 µM) of -3%, a growth inhibition ([3]; at 33.0 µM) of -2% and a growth inhibition ([3]; at 100.0 µM) of -4%. It also gave a growth inhibition ([4]; at 1.2 µM) of -3%, a growth inhibition ([4]; at 3.7 µM) of -3% and a growth inhibition [4, 16] of -5%. The growth inhibition ([4]; at 11.0 µM) was -1%, the growth inhibition ([4]; at 33.0 µM) was -4% and the growth inhibition [4, 17] was 40%. It also gave a growth inhibition ([4]; at 50.0 µM) of 20.3%, a growth inhibition ([4]; at 100.0 µM) of -1% and a growth inhibition ([5]; at 1.2 µM) of -4%. It also gave a growth inhibition ([5]; at 3.7 µM) of 0%, a growth inhibition [5, 16] of -19% and a growth inhibition ([5]; at 11.0 µM) of 0%. It also gave a growth inhibition ([5]; at 33.0 µM) of 1%, a growth inhibition [5, 17] of 3% and a growth inhibition ([5]; at 50.0 µM) of 20.1%. It also gave a growth inhibition ([5]; at 100.0 µM) of -5%, a growth inhibition ([6]; at 1.2 µM) of -2% and a growth inhibition ([6]; at 3.7 µM) of 1%. For the same compound, the growth inhibition ([6]; at 11.0 µM) was 2%, the growth inhibition ([6]; at 33.0 µM) was -2% and the growth inhibition ([6]; at 100.0 µM) was -3%. It also gave a growth inhibition [7, 16] of 18%, a growth inhibition [7, 17] of 59% and a growth inhibition ([7]; at 50.0 µM) of 36.4%. It also gave a growth inhibition ([8]; at 1.2 µM) of -2%, a growth inhibition ([8]; at 3.7 µM) of -11% and a growth inhibition ([8]; at 11.0 µM) of -5%. For the same compound, the growth inhibition ([8]; at 33.0 µM) was -5%, the growth inhibition ([8]; at 100.0 µM) was -10% and the growth inhibition [9, 16] was 8%. It also gave a growth inhibition [9, 17] of 10%, a growth inhibition ([9]; at 50.0 µM) of 1.55% and a growth inhibition ([10]; at 1.2 µM) of -2%. The growth inhibition ([10]; at 3.7 µM) was -6%, the growth inhibition [10, 16] was 11% and the growth inhibition ([10]; at 11.0 µM) was -2%. It also gave a growth inhibition ([10]; at 33.0 µM) of -3%, a growth inhibition [10, 17] of 49% and a growth inhibition ([10]; at 50.0 µM) of 26.1%. The growth inhibition ([10]; at 100.0 µM) was -9%, the growth inhibition ([11]; at 1.2 µM) was -2% and the growth inhibition ([11]; at 3.7 µM) was 0%. It also gave a growth inhibition ([11]; at 11.0 µM) of -2%, a growth inhibition ([11]; at 33.0 µM) of -2% and a growth inhibition ([11]; at 100.0 µM) of -4%. It also gave a growth inhibition ([12]; at 1.2 µM) of -2%, a growth inhibition ([12]; at 3.7 µM) of -2% and a growth inhibition ([12]; at 11.0 µM) of -2%. The growth inhibition ([12]; at 33.0 µM) was -3%, the growth inhibition ([12]; at 100.0 µM) was -1% and the growth inhibition ([13]; at 1.2 µM) was -2%. It also gave a growth inhibition ([13]; at 3.7 µM) of -3%, a growth inhibition ([13]; at 11.0 µM) of 1% and a growth inhibition ([13]; at 33.0 µM) of 0%. For the same compound, the growth inhibition ([13]; at 100.0 µM) was 3%, the growth inhibition [14, 16] was 16% and the growth inhibition [14, 17] was 78% (active). It also gave a growth inhibition ([14]; at 50.0 µM) of 25.9%, a growth inhibition ([15]; at 1.2 µM) of 0% and a growth inhibition ([15]; at 3.7 µM) of 1%. The growth inhibition ([15]; at 11.0 µM) was 7%, the growth inhibition ([15]; at 33.0 µM) was 22% and the growth inhibition ([15]; at 100.0 µM) was 57%.
Work on O=C1C=C(c2ccccc2)OC1(c1ccccc1)N1CCOCC1 (stereo not drawn) yielded a growth inhibition ([1]; at 1.2 µM) of -1%, a growth inhibition ([1]; at 3.7 µM) of 2% and a growth inhibition ([1]; at 11.0 µM) of -4%. The growth inhibition ([1]; at 33.0 µM) was -7%, the growth inhibition ([1]; at 100.0 µM) was 98% (active) and the growth inhibition ([2]; at 1.2 µM) was 3%. The growth inhibition ([2]; at 3.7 µM) was 7%, the growth inhibition ([2]; at 11.0 µM) was 7% and the growth inhibition ([2]; at 33.0 µM) was 10%. For the same compound, the growth inhibition ([2]; at 100.0 µM) was 17%, the growth inhibition ([3]; at 1.2 µM) was -5% and the growth inhibition ([3]; at 3.7 µM) was -6%. For the same compound, the growth inhibition ([3]; at 11.0 µM) was -4%, the growth inhibition ([3]; at 33.0 µM) was 59% and the growth inhibition ([3]; at 100.0 µM) was 98% (active). It also gave a growth inhibition ([5]; at 1.2 µM) of -1%, a growth inhibition ([5]; at 3.7 µM) of 4% and a growth inhibition [5, 16] of -12%. For the same compound, the growth inhibition ([5]; at 11.0 µM) was 3%, the growth inhibition ([5]; at 33.0 µM) was 8% and the growth inhibition [5, 17] was 0%. For the same compound, the growth inhibition ([5]; at 50.0 µM) was -5.95%, the growth inhibition ([5]; at 100.0 µM) was 98% (active) and the growth inhibition ([6]; at 1.2 µM) was -2%. The growth inhibition ([6]; at 3.7 µM) was -1%, the growth inhibition ([6]; at 11.0 µM) was -1% and the growth inhibition ([6]; at 33.0 µM) was 9%. For the same compound, the growth inhibition ([6]; at 100.0 µM) was 98% (active), the growth inhibition [7, 16] was -2% and the growth inhibition [7, 17] was 90% (active). It also gave a growth inhibition ([7]; at 50.0 µM) of 55.7%, a growth inhibition ([8]; at 1.2 µM) of 1% and a growth inhibition ([8]; at 3.7 µM) of -4%. The growth inhibition ([8]; at 11.0 µM) was 6%, the growth inhibition ([8]; at 33.0 µM) was 0% and the growth inhibition ([8]; at 100.0 µM) was 97% (active). The growth inhibition [9, 16] was 2%, the growth inhibition [9, 17] was 14% and the growth inhibition ([9]; at 50.0 µM) was 19.9%. The growth inhibition ([10]; at 1.2 µM) was 0%, the growth inhibition ([10]; at 3.7 µM) was -1% and the growth inhibition [10, 16] was -1%. The growth inhibition ([10]; at 11.0 µM) was 4%, the growth inhibition ([10]; at 33.0 µM) was 14% and the growth inhibition [10, 17] was 44%. For the same compound, the growth inhibition ([10]; at 50.0 µM) was -27.7%, the growth inhibition ([10]; at 100.0 µM) was 98% (active) and the growth inhibition ([11]; at 1.2 µM) was 0%. For the same compound, the growth inhibition ([11]; at 3.7 µM) was -1%, the growth inhibition ([11]; at 11.0 µM) was -3% and the growth inhibition ([11]; at 33.0 µM) was 52%. The growth inhibition ([11]; at 100.0 µM) was 98% (active), the growth inhibition ([12]; at 1.2 µM) was 3% and the growth inhibition ([12]; at 3.7 µM) was 1%. For the same compound, the growth inhibition ([12]; at 11.0 µM) was -7%, the growth inhibition ([12]; at 33.0 µM) was 55% and the growth inhibition ([12]; at 100.0 µM) was 98% (active). The growth inhibition ([13]; at 1.2 µM) was 0%, the growth inhibition ([13]; at 3.7 µM) was 0% and the growth inhibition ([13]; at 11.0 µM) was 4%. For the same compound, the growth inhibition ([13]; at 33.0 µM) was 76% (active), the growth inhibition ([13]; at 100.0 µM) was 98% (active) and the growth inhibition [14, 16] was -17%. For the same compound, the growth inhibition [14, 17] was 75% (active), the growth inhibition ([14]; at 50.0 µM) was -1.85% and the growth inhibition ([15]; at 1.2 µM) was 1%. The growth inhibition ([15]; at 3.7 µM) was -4%, the growth inhibition ([15]; at 11.0 µM) was -2% and the growth inhibition ([15]; at 33.0 µM) was 7%. For the same compound, the growth inhibition ([15]; at 100.0 µM) was 98% (active).
